# Source: PubChem BioAssay AID1159580 (chemical genetic matrix, 2015)
# Where “and” joins values, the source holds several entries; their conditions need not be identical. Equal entries are not always repeated. Out of some 5,500 compounds screened, about 2,000 (36%) were called active. Inconclusive results (about 18%) are left out. The list shows a part of the results. A number with no mark means an inactive call. No stated cut-off is given here; in the data, active means normalized growth mostly below about 0.91 (no sharp cut-off); inconclusive means no clear call, values can overlap the other calls; inactive means mostly above about 0.92.
# Experiment: chemical genetic growth profiling, strain panel (AID 1159580);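 further: tested at 20 µM; growth read once vehicle control cultures reached saturation at 30 °C; 1 = growth at the plate median or of vehicle wells; lower values mean less growth of the strain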
# Conditions: S. cerevisiae deletion strains, growth OD
structure (smiles),measurement,setting,value
CC(C)OC(=O)C(C)(C)Oc1ccc(C(=O)c2ccc(Cl)cc2)cc1,normalized growth,"locus YAL013W, strain DEP1, active compounds read low",1.01
same,normalized growth,"locus YAL021C, strain ccr4, active compounds read low",1
same,normalized growth,"locus YAL026C, strain drs2, active compounds read low",0.976
same,normalized growth,"locus YAL030W, strain snc1, active compounds read low",0.971
same,normalized growth,"locus YAL040C, strain CLN3, active compounds read low",1.08
same,normalized growth,"locus YBL061C, strain skt5, active compounds read low",0.966
same,normalized growth,"locus YBR009C, strain hhf1, active compounds read low",0.949
same,normalized growth,"locus YBR021W, strain FUR4, active compounds read low",0.976
same,normalized growth,"locus YBR023C, strain chs3, active compounds read low",0.97
same,normalized growth,"locus YBR171W, strain sec66, active compounds read low",0.965
same,normalized growth,"locus YBR229C, strain ROT2, active compounds read low",1
same,normalized growth,"locus YBR231C, strain swc5, active compounds read low",0.969
same,normalized growth,"locus YBR279W, strain paf1, active compounds read low",0.973
same,normalized growth,"locus YCL011C, strain gbp2, active compounds read low",0.954
same,normalized growth,"locus YCL016C, strain dcc1, active compounds read low",0.975
same,normalized growth,"locus YCL029C, strain bik1, active compounds read low",1.01
same,normalized growth,"locus YCL061C, strain MRC1 (second series), active compounds read low",0.982
same,normalized growth,"locus YCL061C, strain MRC1, active compounds read low",0.981
same,normalized growth,"locus YCL069W, strain vba3, active compounds read low",0.978
same,normalized growth,"locus YCR088W, strain abp1, active compounds read low",0.977
same,normalized growth,"locus YDL005C, strain med2, active compounds read low",0.961
same,normalized growth,"locus YDL035C, strain GPR1, active compounds read low",0.942
same,normalized growth,"locus YDL040C, strain nat1, active compounds read low",0.966
same,normalized growth,"locus YDL074C, strain BRE1, active compounds read low",0.931
same,normalized growth,"locus YDL101C, strain DUN1, active compounds read low",1.01
same,normalized growth,"locus YDL134C, strain PPH21, active compounds read low",0.995
same,normalized growth,"locus YDL185W, strain tfp1, active compounds read low",0.995
same,normalized growth,"locus YDL192W, strain arf1, active compounds read low",0.987
same,normalized growth,"locus YDR001C, strain nth1, active compounds read low",0.971
same,normalized growth,"locus YDR069C, strain doa4, active compounds read low",0.975
same,normalized growth,"locus YDR101C, strain arx1, active compounds read low",0.987
same,normalized growth,"locus YDR137W, strain rgp1, active compounds read low",0.943
same,normalized growth,"locus YDR150W, strain NUM1, active compounds read low",1.01
same,normalized growth,"locus YDR159W, strain sac3, active compounds read low",0.982
same,normalized growth,"locus YDR162C, strain NBP2, active compounds read low",0.671 (active)
same,normalized growth,"locus YDR195W, strain ref2",0.982
same,normalized growth,"locus YDR297W, strain sur2, active compounds read low",0.976
same,normalized growth,"locus YDR318W, strain mcm21, active compounds read low",0.969
same,normalized growth,"locus YDR334W, strain swr1, active compounds read low",0.976
same,normalized growth,"locus YDR335W, strain msn5, active compounds read low",0.977
same,normalized growth,"locus YDR363W, strain ESC2, active compounds read low",0.969
same,normalized growth,"locus YDR388W, active compounds read low",0.983
same,normalized growth,"locus YDR392W, strain spt3, active compounds read low",0.923
same,normalized growth,"locus YDR502C, strain sam2, active compounds read low",0.979
same,normalized growth,"locus YEL003W, strain gim4, active compounds read low",0.979
same,normalized growth,"locus YEL037C, strain rad23, active compounds read low",1.01
same,normalized growth,"locus YEL061C, strain CIN8 (second series), active compounds read low",0.963
same,normalized growth,"locus YEL061C, strain CIN8, active compounds read low",1.01
same,normalized growth,"locus YER002W, strain NOP16, active compounds read low",1
same,normalized growth,"locus YER015W, strain faa2, active compounds read low",0.967
same,normalized growth,"locus YER016W, strain bim1, active compounds read low",0.978
same,normalized growth,"locus YER110C, active compounds read low",0.998
same,normalized growth,"locus YER111C, strain swi4, active compounds read low",0.961
same,normalized growth,"locus YER155C, strain BEM2 (second series), active compounds read low",0.977
same,normalized growth,"locus YER155C, strain BEM2, active compounds read low",1
same,normalized growth,"locus YER167W, strain BCK2, active compounds read low",0.987
same,normalized growth,"locus YFR010W, strain ubp6, active compounds read low",0.964
same,normalized growth,"locus YGL078C, strain dbp3, active compounds read low",0.991
same,normalized growth,"locus YGL086W, strain mad1, active compounds read low",0.979
same,normalized growth,"locus YGL167C, strain pmr1, active compounds read low",0.957
same,normalized growth,"locus YGL173C, strain kem1, active compounds read low",0.977
same,normalized growth,"locus YGL227W, strain vid30, active compounds read low",0.967
same,normalized growth,"locus YGL240W, strain doc1, active compounds read low",0.991
same,normalized growth,"locus YGL248W, strain PDE1, active compounds read low",0.969
same,normalized growth,"locus YGL253W, strain hxk2, active compounds read low",0.972
same,normalized growth,"locus YGR078C, strain PAC10, active compounds read low",0.944 and 0.983
same,normalized growth,"locus YGR135W, strain pre9, active compounds read low",0.987
same,normalized growth,"locus YGR229C, strain SMI1, active compounds read low",0.763 (active)
same,normalized growth,"locus YGR252W, strain gcn5, active compounds read low",0.995
same,normalized growth,"locus YHR013C, strain ard1, active compounds read low",0.963
same,normalized growth,"locus YHR027C, strain rpn1, active compounds read low",0.986
same,normalized growth,"locus YHR030C, strain SLT2, active compounds read low",0.989 and 0.966
same,normalized growth,"locus YHR079C, strain IRE1 (second series), active compounds read low",0.987
same,normalized growth,"locus YHR079C, strain IRE1, active compounds read low",0.952
same,normalized growth,"locus YHR094C, strain hxt1, active compounds read low",0.977
same,normalized growth,"locus YHR129C, strain ARP1, active compounds read low",1
same,normalized growth,"locus YHR142W, strain chs7, active compounds read low",0.966
same,normalized growth,"locus YHR200W, strain rpn10, active compounds read low",0.995
same,normalized growth,"locus YIL066C, strain RNR3, active compounds read low",0.971
same,normalized growth,"locus YIL073C, strain SPO22, active compounds read low",0.741
same,normalized growth,"locus YIL125W, strain kgd1, active compounds read low",0.991
same,normalized growth,"locus YIR030C, strain dcg1, active compounds read low",0.983
same,normalized growth,"locus YJL092W, strain hpr5, active compounds read low",0.975
same,normalized growth,"locus YJL095W, strain BCK1 (second series), active compounds read low",0.981
same,normalized growth,"locus YJL095W, strain BCK1, active compounds read low",0.971 and 0.954
same,normalized growth,"locus YJL115W, strain asf1, active compounds read low",0.972
same,normalized growth,"locus YJL129C, strain trk1, active compounds read low",0.893
same,normalized growth,"locus YJL134W, strain LCB3, active compounds read low",1
same,normalized growth,"locus YJL154C, strain vps35, active compounds read low",0.973
same,normalized growth,"locus YJL164C, strain tpk1, active compounds read low",0.964
same,normalized growth,"locus YJL166W, strain qcr8, active compounds read low",0.955
same,normalized growth,"locus YJL168C, strain set2, active compounds read low",0.983
same,normalized growth,"locus YJL187C, strain SWE1 (second series), active compounds read low",1
same,normalized growth,"locus YJL187C, strain SWE1, active compounds read low",0.97
same,normalized growth,"locus YJR043C, strain POL32, active compounds read low",1.01
same,normalized growth,"locus YJR066W, strain TOR1, active compounds read low",0.873
